Consider seven compounds from PubChem BioAssay (EPA / NIEHS).

Results filed as inconclusive are left out. Active and inactive are the calls of the source. The calls were made as follows, unless noted: active = hit-call score of the fitted dose curve at least 0.9, where 1 is the maximum; inactive = score below 0.9.

Assay [1] deals with Retinoic acid receptor RXR-alpha (Homo sapiens) (UniProt P19793). The experiment in a line: ATG_RXRa_TRANS: Attagene TRANS-FACTORIAL HepG2 Assay for human Retinoid X Receptor alpha (RXRa) (AID 2283012; active = hit-call score of the fitted dose curve at least 0.9, where 1 is the maximum). The procedure, abridged: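 Read-out: fluorescent reporter-transcript fragments quantified by capillary electrophoresis after RT-PCR. Transiently transfected HepG2 cells carrying GAL4-UAS reporters and NR-GAL4 chimeras were exposed to chemical for 24 h; activity scored as increase over DMSO.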

In assay [2] the target is human Retinoid X Receptor beta (RXRb), RXRB (gene 6257) (UniProt P28702). The experiment in a line: ATG_RXRb_TRANS: Attagene TRANS-FACTORIAL HepG2 Assay for human Retinoid X Receptor beta (RXRb) (AID 2283013; active = hit-call score of the fitted dose curve at least 0.9, where 1 is the maximum). The procedure, abridged:
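Read-out: reporter mRNA induction via RT-PCR plus capillary electrophoresis fluorescence, analysed as signal increase relative to DMSO. Cells were human HepG2, transiently transfected with GAL4-UAS reporter constructs and chimeric receptor-Gal4 fusions, dosed for 24 h.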

The target of assay [3] is human Thyroid Receptor alpha (THRa1), THRA (gene 7067) (UniProt P10827). In words: ATG_THRa1_TRANS: Attagene TRANS-FACTORIAL HepG2 Assay for human Thyroid Receptor alpha (THRa1) (AID 2283014; active = hit-call score of the fitted dose curve at least 0.9, where 1 is the maximum). In outline:
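Reporter transcript induction, read by capillary electrophoresis of 6-FAM-labelled RT-PCR products, reflects activity of a transfected THRa1-Gal4 fusion in HepG2 liver cells. Cells were dosed for 24 h; activity was fitted in the positive direction against DMSO.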

Read-out in assay [4]: E-selectin (Homo sapiens) (UniProt P16581)
The experiment in a line: BSK_3C_Eselectin: BioMAP Diversity Plus: 3C Assay for Eselectin Biomarker Activity (AID 2283015).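 As to outcome: cell surface E-selectin protein quantified by ELISA 24 h after dosing.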 To be noted: primary human endothelial cells (HUVEC); actives raise or lower the signal. In outline: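 ELISA read-out of E-selectin on endothelial monolayers after 24 h chemical treatment. Human umbilical vein primary cells served as the system, with DMSO defining baseline activity for bidirectional fitting.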

Read-out in assay [5]: Interleukin-1 alpha (IL1a), IL1A (gene 3552)
In words: BSK_BE3C_IL1a: BioMAP Diversity Plus: BE3C Assay for Interleukin-1 alpha (IL1a) Biomarker Activity (AID 2283016). The conditions noted are these: primary human bronchial epithelial cells; actives raise or lower the signal. The procedure, abridged: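 ELISA read-out of IL-1a from human lung bronchial epithelial primary cells, 24 h post-dose. Gain or loss of signal fitted relative to DMSO negative control.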

Read-out in assay [6]: Monocyte Chemoattractant Protein-1 (MCP1), CCL2 (gene 6347)
The experiment in a line: BSK_3C_MCP1: BioMAP Diversity Plus: 3C Assay for Monocyte Chemoattractant Protein-1 (MCP1) Biomarker Activity (AID 2283017). To be noted: primary human endothelial cells (HUVEC); actives raise or lower the signal. The procedure, abridged: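 ELISA read-out of MCP-1 from human umbilical vein endothelial cell cultures harvested 24 h post-dosing. Gain or loss of signal was fitted relative to DMSO.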

Read-out in assay [7]: Monocyte Chemoattractant Protein-1 (MCP1), CCL2 (gene 6347)
In words: BSK_4H_MCP1: BioMAP Diversity Plus: 4H Assay for Monocyte Chemoattractant Protein-1 (MCP1) Biomarker Activity (AID 2283018). To be noted: primary human endothelial cells (HUVEC); actives raise or lower the signal. In outline:
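HUVEC primary cells, 24 h post-dose, MCP-1 by ELISA. Gain or loss of signal fitted bidirectionally vs DMSO baseline. Cytotoxicity: SRB stain (0.1% after 10% TCA fixation), read 560 nm, parallel cultures.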

Read-out in assay [8]: Human Leukocyte Antigen - DR isotype (HLADR), HLA-DRA (gene 3122)
In words: BSK_3C_HLADR: BioMAP Diversity Plus: 3C Assay for Human Leukocyte Antigen - DR isotype (HLADR) Biomarker Activity (AID 2283019).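 As to outcome: ELISA of cell-surface HLA-DR on HUVEC 24 h after dosing.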 The conditions noted are these: primary human endothelial cells (HUVEC); actives raise or lower the signal. In outline:
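ELISA readout of surface HLA-DR on human umbilical vein endothelium, taken 24 h after chemical treatment. Gain- and loss-of-signal were both fitted relative to DMSO.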

Read-out in assay [9]: Interleukin-8 (IL8), CXCL8 (gene 3576)
The experiment in a line: BSK_3C_IL8: BioMAP Diversity Plus: 3C Assay for Interleukin-8 (IL8) Biomarker Activity (AID 2283020). To be noted: primary human endothelial cells (HUVEC); actives raise or lower the signal. The procedure, abridged: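 HUVEC, 3C stimulation; 24 h compound exposure; IL-8 read by ELISA; gain or loss of signal fitted relative to DMSO control.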

Read-out in assay [10]: Monokine induced gamma interferon (MIG), CXCL9 (gene 4283)
In words: BSK_3C_MIG: BioMAP Diversity Plus: 3C Assay for Monokine induced gamma interferon (MIG) Biomarker Activity (AID 2283021).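 As to AC50: MIG protein level measured by immunoassay in the treated endothelial cultures.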 To be noted: primary human endothelial cells (HUVEC); actives raise or lower the signal. In outline:
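HUVEC, 3C system; 24 h chemical exposure; MIG by ELISA; bidirectional fit vs DMSO baseline.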

Assay [11] deals with human Vitamin D Receptor (VDR), VDR (gene 7421) (UniProt P11473). In words: ATG_VDR_TRANS: Attagene TRANS-FACTORIAL HepG2 Assay for human Vitamin D Receptor (VDR) (AID 2283022; active = hit-call score of the fitted dose curve at least 0.9, where 1 is the maximum). The procedure, abridged: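 Steps: transfect HepG2 with GAL4-UAS-driven reporter constructs; dose compounds 24 h; isolate RNA, reverse-transcribe, PCR-amplify with 6-FAM-labelled primer extension and HpaI digestion; quantify fragments by capillary electrophoresis relative to DMSO.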

Assay [12] is described as follows: BSK_3C_SRB: Viability Assessment in the BioMAP Diversity Plus: 3C Assay (AID 2283023).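 Also: fitted both ways against DMSO so a hit may be signal rise or drop.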 The conditions noted are these: primary human endothelial cells (HUVEC). In outline:
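Absorbance at 560 nm of sulforhodamine B-stained (0.1%) total protein served as a cytotoxicity readout in human umbilical vein endothelial cells, 24 h after chemical treatment. Signal was fitted bidirectionally relative to DMSO.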

Read-out in assay [13]: Matrix Metallopeptidase 1 (MMP1), MMP1 (gene 4312)
In words: BSK_BE3C_MMP1: BioMAP Diversity Plus: BE3C Assay for Matrix Metallopeptidase 1 (MMP1) Biomarker Activity (AID 2283024). To be noted: primary human bronchial epithelial cells; actives raise or lower the signal. The procedure, abridged:
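ELISA read-out of MMP1 in human lung bronchial epithelial primary cultures, 24 h post-dose; bidirectional curve fit vs DMSO baseline, gain or loss of signal scored.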

Assay [14] can be described thus: BSK_3C_Vis: BioMAP Diversity Plus: 3C Assay for Morphology Visualization (AID 2283025).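 Also: fitted both ways so gain or loss versus DMSO counts.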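 As to AC50: light microscopy image of cell morphology used as background control.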 To be noted: primary human endothelial cells (HUVEC). In outline:
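HUVEC, 3C system; light microscopy of morphology at 24 h post-dose. Bidirectional fit vs DMSO baseline. Secondary readout, background-control function.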

Assay [15] is described as follows: BSK_4H_SRB: Viability Assessment in the BioMAP Diversity Plus: 4H Assay (AID 2283027).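 Also: cells exposed to compound for 24 h before staining.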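 As to AC50: curves fitted both ways versus DMSO so AC50 may be loss or gain.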 The conditions noted are these: primary human endothelial cells (HUVEC). The procedure, abridged:
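HUVEC, 24 h post-dose; 10% TCA fix, 0.1% SRB stain, A560 nm. Total protein = overt cytotoxicity, parallel to biomarker read. Bidirectional fit vs DMSO baseline.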

Assay [16] can be described thus: BSK_BE3C_SRB: Viability Assessment in the BioMAP Diversity Plus: BE3C Assay (AID 2283028). To be noted: primary human bronchial epithelial cells. In outline:
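Cells (human bronchial epithelial, primary) are treated with chemicals, and after 24 h the parallel cultures are fixed in 10% TCA. These are then stained with 0.1% SRB and read at 560 nm. Gain or loss of signal is fitted relative to DMSO.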

Read-out in assay [17]: Thrombomodulin, THBD (gene 7056)
The experiment in a line: BSK_3C_Thrombomodulin: BioMAP Diversity Plus: 3C Assay for Thrombomodulin Biomarker Activity (AID 2283029). The conditions noted are these: primary human endothelial cells (HUVEC); actives raise or lower the signal. The procedure, abridged:
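HUVEC, 3C conditions; compound 24 h; thrombomodulin by ELISA; bidirectional curve fit vs DMSO baseline; parallel SRB total-protein staining for cytotoxicity.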

Read-out in assay [18]: Urokinase-type plasminogen activator receptor (uPAR), PLAUR (gene 5329)
In words: BSK_4H_uPAR: BioMAP Diversity Plus: 4H Assay for Urokinase-type plasminogen activator receptor (uPAR) Biomarker Activity (AID 2283030). The conditions noted are these: primary human endothelial cells (HUVEC); actives raise or lower the signal. In outline:
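Cell-surface uPAR ELISA signal, measured 24 h after dosing human umbilical vein endothelial cells, was analyzed with bidirectional fitting relative to DMSO. Parallel SRB staining of total protein tracked overt cytotoxicity.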

Read-out in assay [19]: Vascular endothelial growth factor receptor 2 (Homo sapiens) (UniProt P35968)
The experiment in a line: BSK_4H_VEGFRII: BioMAP Diversity Plus: 4H Assay for Vascular endothelial growth factor receptor 2 (VEGFR2) Biomarker Activity (AID 2283031). To be noted: primary human endothelial cells (HUVEC); actives raise or lower the signal. The procedure, abridged:
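ELISA read-out of VEGFRII in primary human umbilical vein endothelium, taken 24 h after chemical treatment. Responses are expressed relative to DMSO, with bidirectional fitting.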

Read-out in assay [20]: Pselectin, SELP (gene 6403)
In words: BSK_4H_Pselectin: BioMAP Diversity Plus: 4H Assay for Pselectin Biomarker Activity (AID 2283026). To be noted: primary human endothelial cells (HUVEC); actives raise or lower the signal. The procedure, abridged: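 HUVEC, 24 h chemical exposure; P-selectin read by ELISA. Bidirectional curve fit vs DMSO baseline; gain or loss of signal scored.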

Sequence of human Retinoid X Receptor beta (RXRb), RXRB (gene 6257) (P28702 whole entry, looked up, the tested form may be a part): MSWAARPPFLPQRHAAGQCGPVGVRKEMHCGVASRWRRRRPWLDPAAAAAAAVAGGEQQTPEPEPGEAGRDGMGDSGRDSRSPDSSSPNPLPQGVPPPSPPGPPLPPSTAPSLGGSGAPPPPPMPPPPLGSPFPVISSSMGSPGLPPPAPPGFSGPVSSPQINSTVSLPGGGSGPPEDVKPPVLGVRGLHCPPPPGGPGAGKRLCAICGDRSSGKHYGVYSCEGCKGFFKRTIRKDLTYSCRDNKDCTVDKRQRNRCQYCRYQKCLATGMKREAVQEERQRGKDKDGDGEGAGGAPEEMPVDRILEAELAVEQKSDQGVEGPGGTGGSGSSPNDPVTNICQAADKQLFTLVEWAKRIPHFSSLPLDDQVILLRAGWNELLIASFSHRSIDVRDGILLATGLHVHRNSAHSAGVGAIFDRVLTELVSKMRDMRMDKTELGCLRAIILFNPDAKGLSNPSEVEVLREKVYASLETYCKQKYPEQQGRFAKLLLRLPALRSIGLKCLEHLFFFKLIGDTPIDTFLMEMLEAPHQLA
Sequence of Retinoic acid receptor RXR-alpha (Homo sapiens) (P19793 whole entry, looked up, the tested form may be a part): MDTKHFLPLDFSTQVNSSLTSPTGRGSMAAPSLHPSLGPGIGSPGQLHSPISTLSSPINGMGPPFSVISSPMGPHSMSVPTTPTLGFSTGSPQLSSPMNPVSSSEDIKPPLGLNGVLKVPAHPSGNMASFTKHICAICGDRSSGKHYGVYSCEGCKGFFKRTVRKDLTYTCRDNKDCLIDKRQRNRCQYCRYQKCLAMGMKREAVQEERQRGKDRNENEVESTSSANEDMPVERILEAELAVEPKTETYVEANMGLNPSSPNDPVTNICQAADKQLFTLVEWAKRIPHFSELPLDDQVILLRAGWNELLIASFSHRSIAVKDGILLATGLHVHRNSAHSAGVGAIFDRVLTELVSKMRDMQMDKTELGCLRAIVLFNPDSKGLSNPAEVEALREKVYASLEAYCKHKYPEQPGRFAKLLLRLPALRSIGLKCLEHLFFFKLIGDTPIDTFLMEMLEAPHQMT
Sequence of human Vitamin D Receptor (VDR), VDR (gene 7421) (P11473 whole entry, looked up, the tested form may be a part): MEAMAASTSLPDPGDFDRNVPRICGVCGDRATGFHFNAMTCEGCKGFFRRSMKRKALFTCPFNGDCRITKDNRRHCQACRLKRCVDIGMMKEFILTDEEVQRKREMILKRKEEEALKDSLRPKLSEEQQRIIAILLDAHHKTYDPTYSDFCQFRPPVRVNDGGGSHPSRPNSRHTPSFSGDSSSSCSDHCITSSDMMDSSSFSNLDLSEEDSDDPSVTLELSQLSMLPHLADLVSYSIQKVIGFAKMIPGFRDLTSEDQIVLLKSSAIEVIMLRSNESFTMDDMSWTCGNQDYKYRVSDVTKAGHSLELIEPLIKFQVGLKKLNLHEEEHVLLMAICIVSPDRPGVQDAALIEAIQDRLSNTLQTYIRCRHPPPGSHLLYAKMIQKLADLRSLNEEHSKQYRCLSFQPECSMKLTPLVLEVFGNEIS
Sequence of E-selectin (Homo sapiens) (P16581 whole entry, looked up): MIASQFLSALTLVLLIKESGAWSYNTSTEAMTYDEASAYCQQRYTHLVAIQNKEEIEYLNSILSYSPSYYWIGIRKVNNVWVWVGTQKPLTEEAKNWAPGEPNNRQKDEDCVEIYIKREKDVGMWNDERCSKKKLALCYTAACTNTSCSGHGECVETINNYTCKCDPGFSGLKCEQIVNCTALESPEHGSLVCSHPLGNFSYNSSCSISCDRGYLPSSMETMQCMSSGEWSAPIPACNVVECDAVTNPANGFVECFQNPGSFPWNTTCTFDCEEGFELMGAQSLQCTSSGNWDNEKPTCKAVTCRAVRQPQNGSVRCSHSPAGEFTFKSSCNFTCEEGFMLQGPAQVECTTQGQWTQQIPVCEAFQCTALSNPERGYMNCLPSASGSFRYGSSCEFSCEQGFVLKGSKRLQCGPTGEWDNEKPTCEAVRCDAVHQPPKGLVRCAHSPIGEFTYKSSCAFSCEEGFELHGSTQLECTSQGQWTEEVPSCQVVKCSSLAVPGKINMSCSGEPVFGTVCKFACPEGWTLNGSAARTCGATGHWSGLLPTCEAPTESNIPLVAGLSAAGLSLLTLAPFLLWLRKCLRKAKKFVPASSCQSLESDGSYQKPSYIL
Sequence of human Thyroid Receptor alpha (THRa1), THRA (gene 7067) (P10827 whole entry, looked up, the tested form may be a part): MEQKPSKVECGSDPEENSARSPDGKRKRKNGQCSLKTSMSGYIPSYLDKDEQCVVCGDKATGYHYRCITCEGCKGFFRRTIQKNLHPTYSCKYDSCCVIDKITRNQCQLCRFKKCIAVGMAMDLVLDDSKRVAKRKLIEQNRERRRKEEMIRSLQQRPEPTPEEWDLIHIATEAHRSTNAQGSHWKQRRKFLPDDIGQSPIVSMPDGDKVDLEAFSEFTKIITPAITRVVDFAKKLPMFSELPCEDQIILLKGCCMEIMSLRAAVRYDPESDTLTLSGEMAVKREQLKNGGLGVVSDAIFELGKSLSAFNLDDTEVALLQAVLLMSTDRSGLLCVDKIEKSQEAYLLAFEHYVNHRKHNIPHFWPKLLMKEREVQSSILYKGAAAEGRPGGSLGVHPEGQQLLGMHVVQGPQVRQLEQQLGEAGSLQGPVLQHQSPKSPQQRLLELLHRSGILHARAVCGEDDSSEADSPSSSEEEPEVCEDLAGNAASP

On to `CNC(=O)Oc1cccc2c1OC(C)(C)C2`, for which the result in [1], in assay [3], in assay [4], in [5], in assay [6] and in [7] was inactive. The outcome in [8], in assay [9], in assay [10], in assay [11], in assay [12] and in assay [13] was inactive. Moreover, the outcome in assay [14], in assay [15], in [16], in assay [17], in assay [18] and in assay [19] was inactive. The AC50 in assay [2] is 58.7 µM (active).

On to `C1=Cc2cccc3cccc1c23`, for which the compound was called inactive in [1], in assay [2], in [3], in assay [4], in [5] and in assay [6]. The outcome in assay [7], in [8], in assay [9], in assay [10], in [11] and in assay [12] was inactive. Moreover, the result in [13], in assay [14], in assay [15], in assay [16], in assay [17] and in [18] was inactive. For the same compound, the result in assay [19] was inactive.

As to `CS(=O)(=O)NC(=O)c1cc(Oc2ccc(C(F)(F)F)cc2Cl)ccc1[N+](=O)[O-]`, the result in assay [1], in [2], in [4], in assay [5], in assay [6] and in assay [7] was inactive. The outcome in assay [8], in assay [9], in assay [10], in [11], in assay [12] and in assay [13] was inactive. The outcome in assay [14], in assay [20], in assay [15], in assay [16], in assay [17] and in assay [18] was inactive. Besides, the result in assay [19] was inactive.

For `c1ccc2c(c1)-c1cccc3cccc-2c13`, the result in [1], in [3], in [4], in assay [5], in [6] and in [7] was inactive. In addition, the outcome in assay [8], in assay [9], in [10], in assay [11], in assay [12] and in assay [13] was inactive. Besides, the result in assay [14], in assay [15], in assay [16], in assay [17] and in assay [18] was inactive. Besides, in [2], the AC50 was 31.2 µM (active).

`O=[N+]([O-])C(Br)(CO)CO`: the compound was called inactive in [1], in [2], in assay [3], in assay [5], in [11] and in [13]. Moreover, the outcome in [16], in [17] and in assay [19] was inactive. Further, the concentration at half-maximal activity (AC50) was 32.6 µM (active) in assay [4]; 30.5 µM (active) in [6]; 28.9 µM (active) in assay [7]; 16.5 µM (active) in assay [8]; 35.8 µM (active) in assay [9]; 34.9 µM (active) in [10]. In addition, the AC50 in [12] is 15.3 µM (active); in [14] it was 37.5 µM (active); in assay [20], 20 µM (active); in assay [15], 20 µM (active); in assay [18], 31.7 µM (active).

In the case of `c1ccc(NNc2ccccc2)cc1`, the result in assay [1], in assay [3], in assay [4], in assay [5], in [6] and in [7] was inactive. Moreover, the outcome in assay [8], in [9], in assay [10], in assay [11], in assay [12] and in assay [13] was inactive. The outcome in [14], in assay [15], in assay [16], in assay [17], in [18] and in assay [19] was inactive. The AC50 in assay [2] was 100 µM (active).

In the case of `CO[C@@H]1[C@H](OC(=O)NC(=O)CCl)CC[C@]2(CO2)[C@H]1[C@@]1(C)O[C@@H]1CC=C(C)C`, the compound was called inactive in [1], in assay [2], in assay [3], in assay [5], in [6] and in assay [7]. Also, the outcome in [9], in [10], in [11], in assay [12], in assay [13] and in assay [14] was inactive. Further, the outcome in assay [15], in assay [16], in [17], in assay [18] and in [19] was inactive. Further, the AC50 was 5.16 µM (active) in assay [4] and 8.98 µM (active) in assay [8].

The term AC50 denotes the concentration giving half of the maximal activity seen.
